In PubChem BioAssay AID588358 (NMMLSC, 2011):
The campaign covered roughly 310,000 compounds. About 1,500 (0.48%) were called active. This excerpt belongs to a sample that is enriched for actives. Unmarked numbers belong to inactive results.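 The calls were made as follows: active = binding more than 3 SD below its plate's average and above zero; inconclusive = below that plate limit but binding exactly zero; inactive = the rest.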

biological target: Desmoglein-3 (Homo sapiens) (UniProt P32926); experiment: blockers of anti-DSG3 scFv binding – biochemical, bead-based, flow cytometry, scFv-GFP, primary screen (AID 588358); conditions: DSG3-coupled beads, at 10 µM, active compounds read low;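 also: hits lower antibody fragment binding to DSG3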
Sequence (P32926 whole entry, looked up, the tested form may be a part): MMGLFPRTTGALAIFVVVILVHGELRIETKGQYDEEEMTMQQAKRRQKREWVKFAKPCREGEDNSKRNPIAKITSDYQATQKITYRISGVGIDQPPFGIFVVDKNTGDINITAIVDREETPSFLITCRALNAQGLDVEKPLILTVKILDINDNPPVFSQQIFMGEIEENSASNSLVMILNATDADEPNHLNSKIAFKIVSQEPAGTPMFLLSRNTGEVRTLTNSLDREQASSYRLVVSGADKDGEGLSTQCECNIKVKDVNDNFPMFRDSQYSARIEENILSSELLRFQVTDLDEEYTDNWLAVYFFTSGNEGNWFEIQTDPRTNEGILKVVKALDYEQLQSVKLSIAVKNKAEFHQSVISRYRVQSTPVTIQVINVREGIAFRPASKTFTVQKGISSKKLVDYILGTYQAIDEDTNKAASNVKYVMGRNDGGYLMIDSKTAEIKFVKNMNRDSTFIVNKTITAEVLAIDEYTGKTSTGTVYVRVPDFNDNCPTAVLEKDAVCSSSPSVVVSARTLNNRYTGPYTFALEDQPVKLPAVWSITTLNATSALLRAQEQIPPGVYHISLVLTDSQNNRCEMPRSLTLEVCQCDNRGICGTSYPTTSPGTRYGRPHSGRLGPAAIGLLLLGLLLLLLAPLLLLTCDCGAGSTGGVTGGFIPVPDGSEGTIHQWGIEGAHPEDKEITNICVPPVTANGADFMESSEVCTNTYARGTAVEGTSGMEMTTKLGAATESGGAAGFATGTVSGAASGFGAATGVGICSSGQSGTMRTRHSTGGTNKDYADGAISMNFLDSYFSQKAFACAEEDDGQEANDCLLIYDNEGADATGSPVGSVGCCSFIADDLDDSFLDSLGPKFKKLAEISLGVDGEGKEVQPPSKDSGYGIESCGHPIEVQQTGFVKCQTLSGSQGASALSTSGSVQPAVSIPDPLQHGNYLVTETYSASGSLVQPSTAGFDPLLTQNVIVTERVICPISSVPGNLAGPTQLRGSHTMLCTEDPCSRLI

| SMILES | binding (percent of control) |
| --- | --- |
| COCCCN1C(=O)C(CC(=O)NCc2cccs2)CC(C(=O)N2CCOCC2)=C1C (centres undefined) | 99.9% |
| Cc1cnc(NC(=O)CSc2nnc(C)s2)s1 | 101% |
| O=[N+]([O-])c1ccc(N/N=C/c2ccccc2)cc1 | 102% |
| O=[N+]([O-])c1ccc(N2CCN(c3ccc(O)cc3)CC2)c(Cl)c1 | 101% |
| CC(C)C1CCN(C(=O)C2CCC(=O)N(C3CCCCCC3)C2)CC1 (centres undefined) | 101% |
| Cc1onc(-c2ccccc2)c1-c1nnc(COC(=O)c2ccc(N(C)C)cc2)o1 | 109% |
| CCOc1ccc(Cn2nnc(C(=O)Nc3ccc(OC)cc3OC)c2N)cc1 | 81.7% (active) |
| Cc1cccc2c1cnn2C(=O)CCC(=O)NC1CCCCC1 | 102% |
| COc1cccc(NC(=O)CN(C)C(=O)c2cc(Cl)nc3ccccc23)c1 | 80.8% (active) |
| Nc1ccc2nc3c(=O)[nH]c(=S)[nH]c3nc2c1 | 19% (active) |
| O=C(O)C1CCCN1c1nc(Cl)ccc1[N+](=O)[O-] (centres undefined) | 90.2% |
| C[C@H]1CN([C@@H](C)CO)C(=O)CCCn2nncc2CO[C@@H]1CN(C)Cc1ccc(Oc2ccccc2)cc1 | 101% |
| COc1ccc(NC(=O)COC(=O)C2COc3ccccc3O2)cc1 (centres undefined) | 100% |
| CCCC(C(=O)N1CCOCC1)N1C(=O)C2C3C=CC(C3)C2C1=O (centres undefined) | -12.4% (active) |
| COc1ccc([C@H]2C[C@@H](n3cc(COC(=O)c4ccccc4)nn3)[C@H](O)CN2C(=O)c2cccs2)cc1 | 106% |
| Cc1nc(-c2ccc(Cl)cc2)sc1C(=O)CBr | 63.4% (active) |
| COCCn1c(C)cc(C2=NNC(=Nc3ccc(F)cc3)SC2)c1C | 76.6% (active) |
| Cc1ccc(S(=O)(=O)N2C[C@@H](C)[C@]3(C2)[C@H](O)[C@H](OC(=O)NCc2ccccc2)C[C@H]2C(=O)N(c4ccccc4)C(=O)[C@H]23)cc1 | 111% |
| CCSc1nnc(SCC(=O)NNC(=O)c2ccccc2F)s1 | 115% |
| Cc1csc(SCC(=O)Nc2ccc(C)c(S(=O)(=O)N(C)C)c2)n1 | 100% |

| SMILES | binding (percent of control) |
| --- | --- |
| O=C(CSc1ccc([N+](=O)[O-])cn1)Nc1ccc(N2CCOCC2)cc1 | 96.9% |
| COc1ccc(-c2noc(COc3ccc(Cl)c(C)c3)n2)cc1 | 66.6% (active) |
| O=C(CCc1ccc(O)cc1)NN=Cc1cc(Br)ccc1O | 106% |
| O=C(Nc1nnc(S(=O)(=O)N2CCCCCC2)s1)c1cccc(Br)c1 | 102% |
| C=CCn1nc(C(=O)OCC)cc1-c1sc(NC(=O)c2ccccc2)nc1C | 102% |
| COc1ccc(-c2noc(CNC(=O)C(C)Oc3ccccc3)n2)cc1 (centres undefined) | 109% |
| O=C(NCC(F)(F)F)c1ccc(S(=O)(=O)NCCc2ccc3c(c2)OCCO3)cc1 | 97.1% |
| CN(C)c1ccc(CSc2ccccc2)cc1 | -6.16% (active) |
| COCCn1c(SCC(=O)Nc2ccc(F)cc2F)nc2c(c1=O)SCC2 | 103% |
| CCN(CC)C(=O)C1=C(C)N(Cc2ccc(F)cc2)C(=O)C(CC(=O)NC2CCCC2)C1 (centres undefined) | 109% |
| O=C(O)C#Cc1cccc2ccccc12 | 97.7% |
| CC1(C2CC2)NC(=O)N(CC(=O)N2CCN(c3ccccc3F)CC2)C1=O (centres undefined) | 101% |
| Cc1ccc(NC(=O)CN2CCc3ccccc3C2)cc1 | 95.1% |
| CNC(=O)C1CN(C(=O)c2cccc(S(=O)(=O)N3CCc4ccccc43)c2)c2ccccc2O1 (centres undefined) | 103% |
| O=C(c1ccc(CSc2ccccc2)cc1)N1CCCCCC1 | 105% |
| CCOc1ccc(/C=C2\SC(=S)N(NC(=O)c3ccncc3)C2=O)cc1OC | 106% |
| NC(=O)c1c(NC(=O)c2ccccc2)sc2c1CCCC2 | 63.6% (active) |
| Cc1cccc(-c2nc(Nc3ccc(O)cc3)c3ccccc3n2)c1 | 324% |
| COc1ccc(-c2cn3ccsc3n2)cc1 | 107% |
| C[C@H]1NS(=O)(=O)c2cc(Cl)ccc2O[C@@H]1c1ccccc1 | 98.4% |

| SMILES | binding (percent of control) |
| --- | --- |
| N#CCCN(C(=S)Nc1ccc(Cl)c(Cl)c1)C1CCCCC1 | 105% |
| O=S1(=O)CCN(Cc2ccccc2)CC1 | 96.1% |
| CCOC(=O)CNc1nc(Cl)nc(Nc2ccccc2)n1 | 90.6% |
| O=C(COc1ccc(S(=O)(=O)N2CCCC2)cc1[N+](=O)[O-])N1CCCCC1 | 92.6% |
| Cc1cc(-c2ccc(S(=O)(=O)N3CCc4ccccc4C3)s2)on1 | 80.5% (active) |
| CCOC(=O)c1cccc(NS(=O)(=O)c2c(C(=O)N3CCCCCC3)c(C)n(C)c2C)c1 | 99.4% |
| COc1cccc(C(=O)Nc2nnc(S(=O)(=O)N3CCCCC3)s2)c1 | 99.3% |
| C[C@@H]1CN([C@@H](C)CO)C(=O)c2c(c3ccccc3n2C)-c2ccccc2CO[C@H]1CN(C)C(=O)C1CC1 | 101% |
| C#Cc1cc(N2CCN(C(=O)c3ccoc3)CC2)n2nc(-c3cccc(Cl)c3)cc2n1 | 96% |
| O=C(CSc1ccc(-c2ccc(-n3cccn3)cc2)nn1)Nc1ccc([N+](=O)[O-])cc1 | 89.5% (active) |
| O=C(O)C(=Cc1ccc([N+](=O)[O-])cc1)CCc1ccccc1 | 103% |
| Cc1ccc(S(=O)(=O)NN=C2CC(C)(C)CC(=O)C2(C)C)cc1 | 98.4% |
| Cc1cc2nc3c(=O)n(Cc4ccccc4)c(=O)[nH]c3nc2cc1N | 99.2% |
| COc1ccc(-c2nc(CS(=O)CC(=O)NCc3ccccc3)c(C)o2)cc1OC (centres undefined) | 97.4% |
| O=C(Nc1ccc(F)c(Cl)c1)C1CCN(S(=O)(=O)c2cccnc2)CC1 | 109% |
| O=C(OCc1ccccc1)N1CCC2CC1c1cc(N3CCN(S(=O)(=O)c4cc(Cl)cc(Cl)c4)CC3)ccc12 (centres undefined) | 100% |
| CCc1cccc(CC)c1NC(=S)NCc1ccc2[nH]c(C)cc2c1 | 78.1% |
| Cc1cccc(C(=O)NC2CCN(CC(=O)Nc3cccc(Cl)c3)CC2)c1 | 92.9% |
| C[C@H](O)[C@@H]1C(=O)N2CCc3c([nH]c4ccccc34)[C@@H]2C[C@@H]1N(C)C(=O)Nc1ccc(F)cc1 | 109% |
